# “And” between values parts separate entries of the source, which are not always exact repeats. Equal entries are not always repeated. Inconclusive results are not listed. The source made the active and inactive calls. Cut-off read from the data, not from the text of the source, unless noted: active = inhibition above about 80%; inactive = the rest.
# Tests used:
# [1] = biological target: 6-phosphogluconate dehydrogenase, decarboxylating (Homo sapiens) (UniProt P52209); test: inhibition of human phosphogluconate dehydrogenase – biochemical, recombinant enzyme, NADPH absorbance, primary screen (AID 1159550;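 active = at least 20% inhibition of 6-phosphogluconate dehydrogenase activity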); conditions: recombinant 6PGD, NADPH absorbance 341 nm; at 10 µM; stronger effect = higher value
# [2] = viability loss with induced miR-34 in A549 – imaging, A549 dox-inducible miR-34, nuclei and caspase counts, primary screen (AID 1347080;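 active = compounds whose cell count with miR-34 switched on is under 0.7 times the count with it off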); conditions: A549 miR-34 inducible, Hoechst nuclei count, 48 h
# [3] = biological target: NAD(+) hydrolase SARM1 (Homo sapiens) (UniProt Q6SZW1); test: blocking NAD cleavage by SARM1 SAM-TIR – cell lysate, NAD-Glo luminescence (AID 1508614;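 active = compound whose remaining NAD level is above about 45 nM, limit read from the data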;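 note: higher remaining NAD means stronger inhibition of SARM1 NADase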); conditions: SAM-TIR HEK293T lysate NADase, at 1 µM, stronger effect = higher value
# [4] = biological target: Mitogen-activated protein kinase 7 (Homo sapiens) (UniProt Q13164); test: Gal4-ERK5 driven luciferase induction – cell-based, HTS, primary screen (AID 1508626;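 active = luciferase signal above three times the same-plate solvent-only control wells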;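 note: luciferase driven by Gal4-ERK5 fusion binding five Gal4 sites before minimal TATA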); conditions: HeLa Gal4-ERK5 transactivation, 18 h, at 5 µM, stronger effect = higher value
# [5] = galactose survival enhancers in mitochondrial complex I cybrids – cell-based, galactose medium, ATP luminescence, primary screen (AID 1645843;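 active = z-score of at least 1.8 in each of two replicates, scored against plate mean and spread of sample wells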;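 note: positive z means more ATP and so rescue of galactose-driven cybrid death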); conditions: complex I mutant cybrid cells, 72 h, stronger effect = higher value
# [6] = growth inhibition, single agent or in combination, cell-based, chromothripsis tumors, cisplatin or BGB combos (AID 1671449); conditions: LFS_MB_P medulloblastoma cells;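 note: cells exposed for 96 hours; 0% = vehicle DMSO and 100% = killing by high DMSO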
# [7] = growth inhibition, single agent and combos, cell-based, chromothripsis tumors, cisplatin or BGB combos (AID 1671450); conditions: HDN33 neuroblastoma cells, stronger effect = higher value;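 note: cells exposed to compound for four days; 0% = vehicle DMSO and 100% = cell killing by high DMSO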
# [8] = growth inhibition, single agents and combos, ICB984, cell-based, cisplatin or BGB combos, synergistic combos for chromothripsis tumors (AID 1671451; call rule not given here;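 note: cells exposed for 96 hours before readout; 0% = vehicle DMSO and 100% = killing by high DMSO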); conditions: ICB984 medulloblastoma cells, drug combinations, stronger effect = higher value
# [9] = growth inhibition, single agents and combos, LFS_MB_1R, cell-based, cisplatin or BGB combos, synergistic combos for chromothripsis tumors (AID 1671452); conditions: LFS_MB_1R medulloblastoma cells, stronger effect = higher value;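 note: cells exposed for 96 hours before readout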
# [10] = growth inhibition, single agents and combos, HTB85, cell-based, BGB or cisplatin IC20 combos, synergistic combos for chromothripsis tumors (AID 1671453); conditions: HTB85 osteosarcoma cells, drug combinations, stronger effect = higher value;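 note: cells exposed for 96 hours before readout; 0% = vehicle DMSO and 100% = high DMSO killing control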
# [11] = growth inhibition, MDA-MB-436, cell-based, BGB or cisplatin combos, synergistic combos for chromothripsis tumors (AID 1671458; call rule not given here;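 note: cells exposed for 96 hours; 0% = vehicle DMSO and 100% = killing by high DMSO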); conditions: MDA-MB-436 breast carcinoma growth inhibition, drug combinations, stronger effect = higher value
# [12] = BT084 cell growth, single and combined drugs, ICGC_MB145, cisplatin and BGB IC40 combos (AID 1671461); conditions: BT084 medulloblastoma cells, drug combinations, stronger effect = higher value;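 note: cells exposed to drugs for 96 hours; 0% = vehicle DMSO and 100% = high DMSO full killing control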
# [13] = RCMB18 cell growth, single agent and combined, cisplatin and BGB IC40 combos (AID 1671462); conditions: RCMB18 medulloblastoma cells, stronger effect = higher value;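 note: cells exposed to compound for four days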
# [14] = CRL1545 cell growth, single agent and combined, cisplatin and BGB IC20 combos (AID 1671464); conditions: CRL1545 osteosarcoma cells, stronger effect = higher value;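 note: cells exposed to compound for 96 hours before readout; 0% = vehicle DMSO and 100% = high DMSO killing control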
# [15] = viability loss in pontine glioma line – cell-based, SU-DIPG-XIII, MIPE4.0, CellTiter-Glo, qHTS, dose response (AID 1347061; cut-off not given, nearly all actives have AC50 up to about 37 µM;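 note: cells exposed to compound for 48 hours before readout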); conditions: CellTiter-Glo ATP luminescence
# [16] = viability loss in pontine glioma line – cell-based, JHH-DIPG-1, MIPE4.0, CellTiter-Glo, qHTS, dose response (AID 1347062; cut-off not given, nearly all actives have AC50 up to about 27 µM); conditions: JHH-DIPG-1 viability, CellTiter-Glo ATP luminescence
# [17] = viability loss in pontine glioma line – cell-based, SU-DIPG-IV, MIPE4.0, CellTiter-Glo, qHTS, dose response (AID 1347063; cut-off not given, nearly all actives have AC50 up to about 30 µM;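 note: compound exposure lasted 48 hours before the viability readout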); conditions: CellTiter-Glo ATP luminescence
# [18] = MELAS cybrid and Rieske KO viability enhancers – cell-based, MELAS cybrids, Rieske KO mouse fibroblasts, CellTiter-Glo, primary screen (AID 1508586;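 active = mean z-score across replicates of 1.96 or higher in either the MELAS or the Rieske mutant cell line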;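 note: z relative to plate mean and SD of compound and empty wells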); conditions: low glucose
# [19] = stronger effect = lower value, cell number ratio, induced over uninduced
# [20] = measured here: relative caspase fold change +Dox/-Dox
# [21] = measured here: total cells with miR-34 induction, stronger effect = lower value
# [22] = measured here: total cells without miR-34 induction
# [23] = measured here: combination with BGB IC40, at 0.05 µM
# [24] = measured here: with BGB IC20 combination, at 0.5 µM
# [25] = measured here: with cisplatin IC20 combination, at 0.5 µM
# [26] = measured here: combination with cisplatin, at 0.5 µM
# NAD(+) hydrolase SARM1 (Homo sapiens), sequence (Q6SZW1 whole entry, looked up, the tested form may be a part): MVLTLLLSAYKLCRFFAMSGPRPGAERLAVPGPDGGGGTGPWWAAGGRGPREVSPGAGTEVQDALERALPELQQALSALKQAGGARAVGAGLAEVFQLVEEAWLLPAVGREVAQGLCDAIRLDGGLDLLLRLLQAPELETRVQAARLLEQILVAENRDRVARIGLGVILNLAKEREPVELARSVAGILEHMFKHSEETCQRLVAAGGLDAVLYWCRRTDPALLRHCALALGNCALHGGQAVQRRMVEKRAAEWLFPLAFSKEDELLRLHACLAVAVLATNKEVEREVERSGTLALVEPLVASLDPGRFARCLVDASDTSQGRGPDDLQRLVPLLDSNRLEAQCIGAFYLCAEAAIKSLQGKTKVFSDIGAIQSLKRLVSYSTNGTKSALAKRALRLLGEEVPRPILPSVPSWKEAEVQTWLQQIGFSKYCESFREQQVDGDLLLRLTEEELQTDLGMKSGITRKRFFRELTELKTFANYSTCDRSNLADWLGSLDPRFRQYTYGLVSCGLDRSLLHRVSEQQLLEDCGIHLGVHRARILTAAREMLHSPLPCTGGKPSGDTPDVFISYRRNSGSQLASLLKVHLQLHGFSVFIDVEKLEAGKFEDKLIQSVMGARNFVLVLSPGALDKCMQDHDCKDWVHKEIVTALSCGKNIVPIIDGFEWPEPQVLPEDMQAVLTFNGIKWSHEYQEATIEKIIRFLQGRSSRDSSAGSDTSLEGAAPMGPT
# 6-phosphogluconate dehydrogenase, decarboxylating (Homo sapiens), sequence (P52209 whole entry, looked up): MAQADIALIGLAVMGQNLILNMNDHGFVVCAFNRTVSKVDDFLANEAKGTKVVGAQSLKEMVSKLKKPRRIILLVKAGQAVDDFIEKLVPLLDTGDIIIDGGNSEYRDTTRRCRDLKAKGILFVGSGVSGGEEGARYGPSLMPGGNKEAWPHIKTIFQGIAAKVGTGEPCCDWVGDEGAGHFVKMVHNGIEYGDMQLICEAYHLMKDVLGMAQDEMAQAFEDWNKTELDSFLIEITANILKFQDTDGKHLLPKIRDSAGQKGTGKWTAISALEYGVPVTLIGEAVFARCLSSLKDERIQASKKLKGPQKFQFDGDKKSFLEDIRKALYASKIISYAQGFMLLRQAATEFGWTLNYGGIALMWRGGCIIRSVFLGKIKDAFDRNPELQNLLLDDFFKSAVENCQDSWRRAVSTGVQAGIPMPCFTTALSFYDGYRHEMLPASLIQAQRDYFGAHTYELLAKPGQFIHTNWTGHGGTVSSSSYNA
# Mitogen-activated protein kinase 7 (Homo sapiens), sequence (Q13164 whole entry, looked up, the tested form may be a part): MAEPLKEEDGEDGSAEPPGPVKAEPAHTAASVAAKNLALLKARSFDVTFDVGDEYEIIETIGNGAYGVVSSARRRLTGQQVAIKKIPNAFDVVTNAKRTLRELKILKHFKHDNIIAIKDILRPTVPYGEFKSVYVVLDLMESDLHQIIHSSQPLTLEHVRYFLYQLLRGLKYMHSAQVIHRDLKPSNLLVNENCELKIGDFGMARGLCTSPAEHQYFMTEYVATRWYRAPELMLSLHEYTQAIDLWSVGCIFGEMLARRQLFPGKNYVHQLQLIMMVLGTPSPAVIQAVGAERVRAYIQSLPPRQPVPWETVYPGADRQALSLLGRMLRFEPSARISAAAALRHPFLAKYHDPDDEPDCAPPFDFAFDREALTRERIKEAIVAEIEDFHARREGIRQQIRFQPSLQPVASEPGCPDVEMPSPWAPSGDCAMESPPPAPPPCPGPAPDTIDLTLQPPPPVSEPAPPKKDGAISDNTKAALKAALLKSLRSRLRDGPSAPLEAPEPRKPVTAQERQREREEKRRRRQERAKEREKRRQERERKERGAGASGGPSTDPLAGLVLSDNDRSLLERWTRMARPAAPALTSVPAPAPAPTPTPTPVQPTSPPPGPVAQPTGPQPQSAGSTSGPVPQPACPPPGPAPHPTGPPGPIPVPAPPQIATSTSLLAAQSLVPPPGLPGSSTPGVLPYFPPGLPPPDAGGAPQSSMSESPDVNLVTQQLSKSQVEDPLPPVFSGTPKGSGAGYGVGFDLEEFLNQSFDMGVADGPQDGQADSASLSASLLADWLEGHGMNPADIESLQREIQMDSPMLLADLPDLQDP
smiles,measurement,setting,value
COc1cc(NS(C)(=O)=O)ccc1Nc1c2ccccc2nc2ccccc12,inhibition,[1],-14.7% (inactive)
same,fold change,[2]; [19],0.846 (inactive)
same,fold change,[2]; [20],1.94
same,cell count,[2]; [21],867
same,cell count,[2]; [22],1020
same,remaining NAD,[3],10 nM (inactive)
same,luciferase signal,[4],52 AU (inactive)
same,z-score,[5],-1.31 (inactive)
same,inhibition,"[6]; at 0.5 µM, stronger effect = higher value",66.6% (inactive) and -15.7% (inactive)
same,inhibition,"[6]; measured here: combination with BGB IC20, at 0.005 µM",-8.73% and -9.94%
same,inhibition,"[6]; measured here: combination with BGB IC40, at 0.005 µM",-5.2% and -25.6%
same,inhibition,[6]; [23],-1.49% and -18.2%
same,inhibition,"[6]; measured here: combination with cisplatin, at 0.5 µM, stronger effect = higher value",79.4% and -1.04%
same,inhibition,"[6]; measured here: combination with cisplatin, at 5 µM, stronger effect = higher value",41.8% and 26.1%
same,inhibition,"[7]; BGB combo, at 5 µM",88.5% and 63.3%
same,inhibition,[7]; at 0.5 µM,50.8% (inactive) and 41.9% (inactive)
same,inhibition,"[7]; cisplatin combo, at 5 µM",68.8% and 65.8%
same,inhibition,[7]; [24],51.3% and 43.7%
same,inhibition,[7]; [25],45.8% and 24%
same,inhibition,"[7]; single agent, at 5 µM",88.6% and 78.5%
same,inhibition,"[8]; BGB IC20 combo, at 0.005 µM",-6.17% and -3.09%
same,inhibition,"[8]; BGB IC40 combo, at 0.005 µM",3.68% and -48.5%
same,inhibition,"[8]; BGB IC40 combo, at 0.05 µM",39.5% and 18.4%
same,inhibition,[8]; at 0.5 µM,-24.7% (inactive) and -27.8% (inactive)
same,inhibition,"[8]; cisplatin combo, at 0.05 µM",39.5% and 15.2%
same,inhibition,"[8]; cisplatin combo, at 0.5 µM",-38.9% and -24.5%
same,inhibition,"[8]; cisplatin combo, at 5 µM",-5% and -33%
same,inhibition,"[8]; measured here: 5 uM single agent, at 5 µM",3.59% and -0.607%
same,inhibition,[9]; at 0.5 µM,1.68% (inactive) and -19.1% (inactive)
same,inhibition,[9]; [23],17.9% and -5.14%
same,inhibition,[9]; [26],10% and -20.9%
same,inhibition,"[9]; measured here: combination with cisplatin, at 5 µM",63.4% and 27.6%
same,inhibition,[10]; at 0.5 µM,17.3% (inactive) and 24.9% (inactive)
same,inhibition,"[10]; measured here: with BGB IC20, at 0.5 µM",3.95% and 14.9%
same,inhibition,"[10]; measured here: with BGB IC20, at 5 µM",82.3% and 79.8%
same,inhibition,"[10]; measured here: with cisplatin IC20, at 0.5 µM",25% and 29.1%
same,inhibition,"[10]; measured here: with cisplatin IC20, at 5 µM",87.8% and 84.6%
same,inhibition,"[10]; single agent, at 5 µM",91% and 89.1%
same,inhibition,[11]; at 0.5 µM,43.4% (inactive) and 40.4% (inactive)
same,inhibition,"[11]; measured here: BGB combination, at 0.5 µM",27.5% and 21.1%
same,inhibition,"[11]; measured here: BGB combination, at 5 µM",55% and 42.6%
same,inhibition,"[11]; measured here: cisplatin combination, at 0.5 µM",41.4% and 47.1%
same,inhibition,"[11]; measured here: cisplatin combination, at 5 µM",67.1% and 66.9%
same,inhibition,[12]; at 0.5 µM,-11.3% (inactive) and -37.4% (inactive)
same,inhibition,"[12]; cisplatin combination, at 0.5 µM",-2.36% and -21.2%
same,inhibition,"[12]; cisplatin combination, at 5 µM",23.7% and 15.2%
same,inhibition,"[12]; measured here: BGB IC40 combination 0.05 uM, at 0.05 µM",53.7% and -12.4%
same,inhibition,"[12]; single agent, at 5 µM",7.96% and 23.3%
same,inhibition,[13]; at 0.5 µM,-1.22% (inactive) and -23% (inactive)
same,inhibition,"[13]; cisplatin combo, at 5 µM",58.3% and 44.1%
same,inhibition,"[13]; measured here: BGB IC40 combination, at 0.05 µM",-16.8% and -37.3%
same,inhibition,[13]; [26],28.6% and 11.4%
same,inhibition,"[13]; single agent, at 5 µM",29.4% and 2.77%
same,inhibition,[14]; at 0.5 µM,24% (inactive) and 17.8% (inactive)
same,inhibition,[14]; [24],24.3% and 13.1%
same,inhibition,[14]; [25],23.8% and 20.2%
same,inhibition,"[14]; single agent, at 0.05 µM",42.2% and 26.1%
same,inhibition,"[14]; single agent, at 5 µM",82.1% and 75.5%
O=C1c2c(O)cccc2[C@H]([C@@H]2O[C@H](CO)[C@@H](O)[C@H](O)[C@H]2O)c2cc(CO)cc(O)c21,inhibition,[1],-1.53% (inactive)
same,outcome,[15],inactive
same,outcome,[16],inactive
same,remaining NAD,[3],10 nM (inactive)
same,luciferase signal,[4],44 AU (inactive)
COc1ccc(-c2cc(=O)c3c(O)cc(O[C@@H]4O[C@H](CO[C@@H]5O[C@@H](C)[C@H](O)[C@@H](O)[C@H]5O)[C@@H](O)[C@H](O)[C@H]4O)cc3o2)cc1O,inhibition,[1],7.55% (inactive)
same,outcome,[16],inactive
same,outcome,[17],inactive
same,z-score,"[18]; MELAS cybrid survival, CellTiter-Glo 48 h, stronger effect = higher value",0.526 (inactive)
same,z-score,"[18]; Rieske KO mouse fibroblast survival, CellTiter-Glo 72 h",0.0112
same,remaining NAD,[3],10 nM (inactive)
same,luciferase signal,[4],80 AU (inactive)
CCCn1c(=O)c2[nH]c(C3CCCC3)nc2n(CCC)c1=O,inhibition,[1],11.4% (inactive)
same,fold change,[2]; [19],1.02 (inactive) and 0.942 (inactive)
same,fold change,[2]; [20],1.07 and 0.717
same,cell count,[2]; [21],7850 and 7600
same,cell count,[2]; [22],7700 and 8070
same,z-score,[5],1.02 (inactive) and 0.16 (inactive)

# — PubChem BioAssay
